Compound activity deposited in PubChem by several laboratories.
LMP1 NFkB inh – EBV LMP1-driven NF-kappaB luciferase reporter inhibitors, primary screen, cell-based, luminescence, single point | LMP1-induced NF-kappaB luciferase reporter cells | inhibition, % at 12.5 µM | hit rate 0.69% among 350,000; in the data active means inhibition above about 41%; inconclusive means no clear call, values can overlap the other calls;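 further: 0% = neutral control wells and 100% = reference inhibitor control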
Shn3 3UTR inh – reduction of Shn3 3'UTR firefly luciferase signal, primary screen, Schnurri-3 inhibitor project, cell-based, Clone20 osteoblasts, set 2; Clone20 osteoblast Shn3 3'UTR firefly luciferase, 24 h; inhibition, % at 12.5 µM; hit rate 0.52% among 360,000;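 active means mean inhibition of at least 75% with every replicate also reaching 75%; inconclusive means mean inhibition at least 75% but some replicate below; inactive means mean inhibition below 75%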;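 further: 0% = median of neutral control wells and 100% = pilot-screen positive control compound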
TRPM1 prom inh – inhibitors of MITF-dependent TRPM1 promoter reporter, primary screen, cell-based, SK-MEL-5, single point, luciferase; SK-MEL-5 TRPM1 promoter luciferase, 24 h; inhibition, % at 12.5 µM; hit rate 0.83% among 330,000; AID 488899, 2010;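 active means mean inhibition across replicates of 60% or more, whatever share of single replicates reaches that level; inconclusive means some that reach 60%, reason not given; inactive means mean inhibition across replicates below 60%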
697 NFkB inh – inhibitors of PMA/ionomycin-induced NF-kB reporter, 697 cells, primary screen, B-cell NF-kB inhibitor project, cell-based, luminescence, uHTS; 697 B-cell NF-kB luciferase reporter, 16 h; inhibition, % at 4 µM; hit rate 0.33% among 330,000; in the data active means inhibition above about 35%
Gli-Sufu block – Gli-Sufu pathway antagonists, primary screen, luciferase luminescence, Sufu-KO-LIGHT cells, uHTS; hit rate 0.74% among 340,000; AID 588413, 2011; Sufu-KO-LIGHT fibroblasts, Gli luciferase reporter luminescence; inhibition, % at 5 µM;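 active means inhibition above about 55%, limit read from the data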;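 further: 0% = DMSO-treated cells and 100% = wells with medium but no cells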
Jurkat NFkB inh – inhibitors of induced NF-kB luciferase reporter, primary screen, TCR NF-kB activation inhibitor project, cell-based, luminescence, uHTS. Jurkat, PMA/ionomycin-induced NF-kB luciferase reporter. inhibition, % at 4 µM. AID 435003, 2010. hit rate 0.53% among 330,000; in the data active means inhibition above about 50%
Numbers without * were called inactive; ? = inconclusive; / = no result shown; ! = a repeat was not active. Hits are enriched below; roughly 2.3% of the tested compounds scored in any of these assays.

SMILES	LMP1 NFkB inh	Shn3 3UTR inh	TRPM1 prom inh	697 NFkB inh	Gli-Sufu block	Jurkat NFkB inh
O=C(NCc1ccc(F)cc1)C1CCCN1S(=O)(=O)c1cccc2nsnc12 (configuration not stated)	0	-1	8	-5	3	-6
NC1=C(Cl)C(=O)c2ccc(S(N)(=O)=O)cc2C1=O	88*	98*	96*	/	89*	/
CN(C)Cc1c(C(=O)N/N=C/c2cccc(OCc3c(F)cccc3Cl)c2)nnn1-c1nonc1N	19	81	19	-5	67*	36
CN1/C(=C\C=C2/SC(=S)NC2=O)C(C)(C)c2ccccc21	14	84	19	-42	71*	29
COc1cccc(-n2nnnc2S(C)(=O)=O)c1	90*	97*	78*	-27	0	29
COc1cc(/C=N\NC(=O)c2ccc(Cn3nc([N+](=O)[O-])c(Cl)c3C)o2)ccc1O	8	3	0	10	11	-4
c1ccc2nc(-c3ccncc3)ccc2c1	1	-47	-25	-19	-11	-25
CN1CCN(c2ccc(-c3ccc4ccccc4n3)cc2)CC1	83*	?	76*	/	88*	/
CCN1CCN(Cc2ccc(NC(=O)c3ccc(C)c(NC(=O)c4cccc(-c5cn[nH]c(=O)c5)c4)c3)cc2C(F)(F)F)CC1	61*	7	19	-24	16	-20
Cc1ccc(-c2nc(-c3ccccn3)no2)cc1[N+](=O)[O-]	28	4	-3	-124	-31	-87
COC(=O)CNC(=O)C(NC(=O)OCc1ccccc1)C(C)C (configuration not stated)	4	-30	6	-7	-3	-2
c1cncc(CNc2ncnc3ccc(-c4ccoc4)cc23)c1	46*	13	7	-2	-39	31
CCc1ccc(Nc2n[n+](-c3ccccc3)c(-c3cccc(C)c3)s2)cc1	7	85	-8	-9	70*	9
COc1ccccc1N(C)S(=O)(=O)c1ccc(Cl)c(C(=O)NCC2(N(C)C)CCCCC2)c1	3	3	-4	-1	18	-8
CCCCCCCCCCOC(=O)Cn1c(COc2ccccc2)[n+](C)c2ccccc21	29	?	11	-3	62*	8
O=C1c2cccc3c([N+](=O)[O-])ccc(c23)C(=O)N1c1ccc(Cl)cn1	9	58	34	-10	6	5
CCSc1ccccc1C(=O)n1nnc2ccccc21	-1	73	69*	5	0	11
Cc1cc(C(=O)N2CCCc3ccccc32)no1	-5	8	7	-3	3	0
CC1CC2C(C(O)CC3(C)C2CCC3(O)C(=O)CO)C2(C)C=CC(=O)C=C12 (configuration not stated)	10	-4	-10	/	6	/
O=C1C(Cl)=C(NCCCO)C(=O)c2ccccc21	-3	4	84*	-6	10	-11
Cc1ccc[n+](C(C)C(=O)c2ccc(Cl)cc2)c1 (configuration not stated)	2	21	-3	1	-12	1
Cc1onc(-c2ccccc2Cl)c1C(=O)N1CCC(Cc2ccccc2)CC1	19	89*	14	-24	-12	5
CCOC(=O)N1C2CCC(C2)N1C(=O)OCC	-9	93*	-3	/	5	/
Cc1nc2sc(-c3ccccc3)cc2c(=O)n1N	62*	/	45	-89	-17	-52
Cc1ccc(C(=O)N/C(=C\c2ccc(-c3ccc(Cl)cc3)o2)C(=O)NCCCN(C)C)cc1	-1	1	86*	10	18	15
SMILES	LMP1 NFkB inh	Shn3 3UTR inh	TRPM1 prom inh	697 NFkB inh	Gli-Sufu block	Jurkat NFkB inh
O=C(c1ccccc1)N1CCSC1=S	27	-1	-2	2	1	-8
COc1cc(CNCc2ccccn2)ccc1OCC(=O)NC(C)(C)C	4	4	-3	-60	14	35
FC(F)(F)c1cc(Cl)c2nc(-c3ccccc3)cn2c1	-44	-51	-39	-191	-59	-150
COc1cc(C(=O)N(C(C)C)C2CCCCC2)cc(OC)c1OC	-4	4	/	/	/	/
Cn1ccnc1SCC(=O)Nc1cccc([N+](=O)[O-])c1	-7	-3	-5	-18	4	-5
COc1cc(/C=N/Nc2nc(C)cc(C)n2)ccc1OC(=O)c1ccco1	4	3	0	13	-4	-5
CCOC(=O)Cc1nc2cc(Cl)ccc2o1	-1	-5	10	2	-11	6
CCOC(=O)Cc1csc(NC(=O)c2cccc(Cl)c2)n1	/	-4	/	5	-4	0
COc1ccc(NC(=O)Cn2nnc(-c3ccccc3NS(=O)(=O)c3ccccc3)n2)cc1	-5	87*	17	-35	41	18
C/C(=N/NS(=O)(=O)c1ccc(CC(C)C)cc1)c1ccncc1	17	87*	19	-43	39	5
COc1cc(C=C2CCCC(=Cc3ccc(OCC4CO4)c(OC)c3)C2=O)ccc1OCC1CO1 (configuration not stated)	49*	54	/	/	/	/
CCOc1cc(C=C(C(=O)OC)C(=O)OC)ccc1OCc1ccc([N+](=O)[O-])cc1	10	96*	58	26	-42	2
Cc1cc(N2CCN(c3ccc([N+](=O)[O-])c4cccnc34)CC2)c2ccccc2n1	3	75	76*	-61	25	22
COc1ccc(C(=O)Nn2c(SCC(=O)NCc3ccco3)nc3ccccc3c2=O)cc1	50*	13	3	-98	3	-23
CCc1nnc(NC(=O)c2nc(Cl)ccc2Cl)s1	-6	-2	1	-4	-9	14
COCCn1c(SCCN2CCOCC2)nc2c1c(=O)[nH]c(=O)n2C	77*	-30	-1	16	7	11
O=[N+]([O-])c1cc(S(=O)(=O)Oc2ccccc2)ccc1Cl	-1	46	87*	/	15	/
CCOCC(=O)NC1CCc2cc(OC)c(OC)c(OC)c2-c2ccc(SC)c(=O)cc21 (configuration not stated)	-4	2	46	/	48	/
Cc1no[n+]([O-])c1COc1ccc(/C=C(\C#N)C(N)=O)cc1	-17	1	-3	-1	-1	0
CCCOc1ccc(NC(=O)CC2C(=O)N(CC)C(=S)N2CCCN2CCN(Cc3ccccc3)CC2)cc1 (configuration not stated)	-41	1	73*	6	-3	-10
COc1ccc(N2CCN(C(=O)CC(C)S(=O)(=O)c3ccc4c(c3)NC(=O)CO4)CC2)cc1 (configuration not stated)	4	29	12	-8	-18	-6
COc1ccc(OC)c(S(=O)(=O)NCCc2ccccc2)c1	-5	-27	-7	-6	-14	-7
